# Assay results: paper PMC11062922 (Nature Chemical Biology, 2023)
# Read-outs that look alike come from different tables or passages of the source.
# Legend:
# Set-up in all cases: species or system human, MV4-11 + K-562 + COLO205 + SK-N-BE2 + OVCAR-8
# ACVR1B = conditions: read-out: apparent Kd; compound concentrations:100 nM and 1000 nM (sheet 'Samples'); n = 1
# PKN3 = conditions: read-out: apparent Kd; compound concentrations:100 nM and 1000 nM (sheet 'Samples'); n = 1
# PRKD2 = conditions: read-out: apparent Kd; compound concentrations:100 nM and 1000 nM (sheet 'Samples'); n = 1
# PRKD3 = conditions: read-out: apparent Kd; compound concentrations:100 nM and 1000 nM (sheet 'Samples'); n = 1
# ACVR2B = conditions: read-out: apparent Kd, n = 1
# DJA1 = test system: T1, DJA1; conditions: read-out: apparent Kd; compound concentrations: 100 nM and 1000 nM (sheet 'Samples'), CATDS: 0.27071673816178898; n = 1
# T1 construct: gene DNAJA1
# PIK3CD = conditions: read-out: apparent Kd, compound concentrations: 100 nM and 1000 nM (sheet 'Samples'), n = 1
# GAK = conditions: read-out: apparent Kd; compound concentrations:100 nM and 1000 nM (sheet 'Samples'); n = 1
# NQO2 = conditions: read-out: apparent Kd; compound concentrations:100 nM and 1000 nM (sheet 'Samples'); n = 1
# RIPK2 = conditions: read-out: apparent Kd; compound concentrations:100 nM and 1000 nM (sheet 'Samples'); n = 1
# TGFBR1 = conditions: read-out: apparent Kd; compound concentrations:100 nM and 1000 nM (sheet 'Samples'); n = 1
# TGFBR2 = conditions: read-out: apparent Kd; compound concentrations:100 nM and 1000 nM (sheet 'Samples'); n = 1
# TNIK = conditions: read-out: apparent Kd; compound concentrations:100 nM and 1000 nM (sheet 'Samples'); n = 1
# ZAK = conditions: read-out: apparent Kd; compound concentrations:100 nM and 1000 nM (sheet 'Samples'); n = 1
# ADCK1 = conditions: read-out: apparent Kd; compound concentrations: 100 nM and 1000 nM (sheet 'Samples'), CATDS: 4.1233669692049897E-2; n = 1
# AKT1 = conditions: read-out: apparent Kd; compound concentrations: 100 nM and 1000 nM (sheet 'Samples'), CATDS: 4.32167355318668E-2; n = 1
# AKT2 = conditions: read-out: apparent Kd; compound concentrations: 100 nM and 1000 nM (sheet 'Samples'), CATDS: 4.9283792774051899E-2; n = 1
# BTK = conditions: read-out: apparent Kd; compound concentrations: 100 nM and 1000 nM (sheet 'Samples'), CATDS: 5.4009737115297697E-2; n = 1
# CDC42BPG = conditions: read-out: apparent Kd; compound concentrations: 100 nM and 1000 nM (sheet 'Samples'), CATDS: 4.9090451053861402E-2; n = 1
# CSNK1A1 = conditions: read-out: apparent Kd; compound concentrations: 100 nM and 1000 nM (sheet 'Samples'), CATDS: 4.23666657347909E-2; n = 1
# CSNK1E = conditions: read-out: apparent Kd; compound concentrations: 100 nM and 1000 nM (sheet 'Samples'), CATDS: 3.8720748933532501E-2; n = 1
# CSNK1G3 = conditions: read-out: apparent Kd; compound concentrations: 100 nM and 1000 nM (sheet 'Samples'), CATDS: 4.2624276708998099E-2; n = 1
# IARS = conditions: read-out: apparent Kd; compound concentrations: 100 nM and 1000 nM (sheet 'Samples'), CATDS: 4.0140361212157798E-2; n = 1
# MAPK14 = conditions: read-out: apparent Kd; compound concentrations: 100 nM and 1000 nM (sheet 'Samples'), CATDS: 5.21130062125853E-2; n = 1
# OPA1 = conditions: read-out: apparent Kd; compound concentrations: 100 nM and 1000 nM (sheet 'Samples'), CATDS: 4.7870015182345502E-2; n = 1
# PIM1 = conditions: read-out: apparent Kd; compound concentrations: 100 nM and 1000 nM (sheet 'Samples'), CATDS: 5.1032643222322503E-2; n = 1
# PIM2 = conditions: read-out: apparent Kd; compound concentrations: 100 nM and 1000 nM (sheet 'Samples'), CATDS: 0.19635235530270301; n = 1
# RAB14 = conditions: read-out: apparent Kd; compound concentrations: 100 nM and 1000 nM (sheet 'Samples'), CATDS: 4.5308660485802198E-2; n = 1
# RPS6KA3 = conditions: read-out: apparent Kd; compound concentrations: 100 nM and 1000 nM (sheet 'Samples'), CATDS: 4.2284934101133903E-2; n = 1
# RPS6KA6 = conditions: read-out: apparent Kd; compound concentrations: 100 nM and 1000 nM (sheet 'Samples'), CATDS: 6.3682849838720093E-2; n = 1
# SRC = conditions: read-out: apparent Kd; compound concentrations: 100 nM and 1000 nM (sheet 'Samples'), CATDS: 4.8588200967613397E-2; n = 1
# STK3 = conditions: read-out: apparent Kd; compound concentrations: 100 nM and 1000 nM (sheet 'Samples'), CATDS: 4.1174689810954603E-2; n = 1
# TAOK1 = conditions: read-out: apparent Kd; compound concentrations: 100 nM and 1000 nM (sheet 'Samples'), CATDS: 5.56620194527895E-2; n = 1
# SLK = conditions: read-out: apparent Kd; compound concentrations:100 nM and 1000 nM (sheet 'Samples'); n = 1
# STK10 = conditions: read-out: apparent Kd; compound concentrations:100 nM and 1000 nM (sheet 'Samples'); n = 1
# MAP3K1 = conditions: read-out: apparent Kd; compound concentrations:100 nM and 1000 nM (sheet 'Samples'); n = 1
smiles,measurement,setting,value
COc1ccc2nc(-c3cccc(C)n3)nc(Nc3ccncc3)c2c1 [GSK204919_KCGS],potency estimated from few doses,ACVR1B,0.0613 µM
same,potency estimated from few doses,PKN3,0.647 µM
same,potency estimated from few doses,PRKD2,0.0126 µM
same,potency estimated from few doses,PRKD3,0.00821 µM
Fc1cc(Cl)ccc1Nc1ccnc2cc(I)ccc12 [GW551191X],potency estimated from few doses,"ACVR2B; compound concentrations: 100 nM and 1000 nM (sheet 'Samples'), CATDS: 0.26563205076169",1.34 µM
same,potency estimated from few doses,DJA1,1.26 µM
same,potency estimated from few doses,PIK3CD; CATDS: 0.64872041714686801,0.203 µM
c1ccc(-c2n[nH]cc2-c2ccnc(-c3ccc(OCCN4CCOCC4)cc3)c2)nc1 [GW695874X],potency estimated from few doses,ACVR1B,0.0514 µM
same,potency estimated from few doses,GAK,0.432 µM
same,potency estimated from few doses,NQO2,0.256 µM
same,potency estimated from few doses,PRKD2,0.648 µM
same,potency estimated from few doses,PRKD3,1.46 µM
same,potency estimated from few doses,RIPK2,0.774 µM
same,potency estimated from few doses,TGFBR1,0.0277 µM
same,potency estimated from few doses,TGFBR2,0.758 µM
same,potency estimated from few doses,TNIK,1.17 µM
same,potency estimated from few doses,ZAK,2.09 µM
COc1ccc(-c2cc(-c3c[nH]nc3-c3ccccn3)ccn2)cc1 [GW679410X],potency estimated from few doses,ACVR1B,0.686 µM
same,potency estimated from few doses,NQO2,0.168 µM
same,potency estimated from few doses,TGFBR1,0.17 µM
same,potency estimated from few doses,TGFBR2,1.29 µM
same,potency estimated from few doses,TNIK,1.14 µM
COc1cccc(C2=C(c3cn(C)c4ccc(Cl)cc34)C(=O)NC2=O)c1 [RO3300230-000],potency estimated from few doses,ADCK1,1.86 µM
same,potency estimated from few doses,AKT1,1.65 µM
same,potency estimated from few doses,AKT2,1.21 µM
same,potency estimated from few doses,BTK,0.993 µM
same,potency estimated from few doses,CDC42BPG,1.22 µM
same,potency estimated from few doses,CSNK1A1,1.73 µM
same,potency estimated from few doses,CSNK1E,2.23 µM
same,potency estimated from few doses,CSNK1G3,1.71 µM
same,potency estimated from few doses,IARS,2.01 µM
same,potency estimated from few doses,MAPK14,1.07 µM
same,potency estimated from few doses,OPA1,1.29 µM
same,potency estimated from few doses,PIK3CD; CATDS: 0.15137185396719799,0.189 µM
same,potency estimated from few doses,PIM1,1.12 µM
same,potency estimated from few doses,PIM2,0.133 µM
same,potency estimated from few doses,RAB14,1.46 µM
same,potency estimated from few doses,RPS6KA3,1.74 µM
same,potency estimated from few doses,RPS6KA6,0.723 µM
same,potency estimated from few doses,SRC,1.25 µM
same,potency estimated from few doses,STK3,1.87 µM
same,potency estimated from few doses,TAOK1,0.935 µM
COc1ccc2cc(-c3c(-c4ccncc4)nc(-c4ccc(S(C)=O)cc4C)n3C)ccc2c1 (stereo not shown) [SB-630812],potency estimated from few doses,ACVR1B,0.288 µM
same,potency estimated from few doses,SLK,2.25 µM
same,potency estimated from few doses,STK10,1.99 µM
C[C@@H](Oc1cc(-n2cnc3cc(-c4ccnc(N5CCN(C)CC5)c4)ccc32)sc1C(N)=O)c1ccccc1Cl [GSK641502A],potency estimated from few doses,ACVR2B; compound concentrations:100 nM and 1000 nM (sheet 'Samples'),0.732 µM
same,potency estimated from few doses,MAP3K1,0.603 µM
same,potency estimated from few doses,SLK,1.94 µM
same,potency estimated from few doses,STK10,1.12 µM
